Measurements taken from the supplement of paper PMC10338343.
± gives the standard deviation. The full ranking holds about 8,200 sequences; the median of “pre-steady-state target cleavage rate” is about 0.024, and the highest 2% start at about 1.3. The sample as a whole holds a higher share of the highest values than the screen did.

Test system: MIWI (PIWIL1) piRISC loaded with L1MC piRNA (30 nt)
Assay: pre-steady-state target cleavage rate (min^-1); MIWI and MILI are mouse PIWI proteins and EfPiwi is from a freshwater sponge; tags in brackets are library labels; higher = faster piRNA-guided slicing of the target
Conditions: guide: L1MC piRNA 5'p-UAACUAAAUACUAUGCAAGCUGUAGGUCCU
In short: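 Cleave-'n-Seq reactions paired 0.1 nM transcribed, DNA-blocked target RNA library with 1 nM active affinity-purified piRISC holding one synthetic guide, plus or minus 500 nM GTSF1 partner protein, in HEPES–potassium acetate buffer at 33 °C for 0–8 or 0–960 min. After sequencing of uncleaved targets and normalisation to depth and weakly complementary targets, the pre-steady-state cleavage rate was taken from a burst-and-steady-state fit. Three trials were pooled, and k3 was capped at 0.0001 min^-1.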

[1] = auxiliary factor: 500 nM mouse GTSF1
[2] = auxiliary factor: none (no GTSF1)

Row | Sequence | pre-steady-state target cleavage rate [1] | pre-steady-state target cleavage rate [2]
1 | UCCUCCUACAGCUUGCUUAGUAUUUAGUUA | 1.28 ± 0.06 | 0.0241 ± 0.0053
2 | UCCUCCUACAGUUGCAUAGUAUUUAGUUA | 0.742 ± 0.046 | 0.00376 ± 0.0017
3 | UGGAGCUACAGCUUGGAUAGUAUUUAGUUA | 1.11 ± 0.083 | 0.0533 ± 0.0083
4 | UGGACCUACAGCUUGCUAGUAUUUAGUUA | 0.0515 ± 0.013 | 0.00386 ± 0.0022
5 | UCCUGGAUCCGCUUGCAUAGUAUUUAGUUA | 0.927 ± 0.053 | 0.031 ± 0.0075
6 | UCGACCGACAGCUUGCAUAGUAUUUAGUUA | 1.41 ± 0.05 | 0.0741 ± 0.012
7 | UCCUGCUACAGCUCGCAUAGUAUUUAGUUA | 1.14 ± 0.062 | 0.0391 ± 0.0067
8 | UCCUGGUUCAGCUUGCAUAGUAUUUAGUUA | 0.972 ± 0.042 | 0.0721 ± 0.016
9 | UCCACCUACACCUUGCAUAGUUUUUAGUUA | 0.249 ± 0.032 | 0.0171 ± 0.0033
10 | AGGACCUACAGCUAGCAUAGUAUUUACAAA | 0.474 ± 0.071 | 
11 | UCCUGGUACAGCUUGCAUAGUAAUUAGAUA | 0.209 ± 0.042 | 0.00778 ± 0.0021
12 | AGGACCUACAGCAUGCUUAGUAUUUAGUUA | 0.977 ± 0.058 | 0.0155 ± 0.0029
13 | UCCUGGAUGUGCUUGCAUAGUAUUCUAGUUA | 0.211 ± 0.037 | 0.0155 ± 0.0049
14 | UGGUCCAACAGCUUGCAUAGUAUUUAGUUA | 0.852 ± 0.034 | 0.0715 ± 0.01
15 | UCCACCUAGAGCUUGCUUAGUAUUUAGUUA | 0.549 ± 0.044 | 0.0205 ± 0.0044
16 | UGGACCUACUGCUUGCAUAGUAUUUAGUUA | 1.46 ± 0.073 | 0.0611 ± 0.0097
17 | UCCUGGAACAGCUUGCAAAGUAAUUAGUUA | 0.545 ± 0.038 | 0.0139 ± 0.0055
18 | UCCUCCAUGAGCUUGCAUAGUAUUUAGUAA | 0.471 ± 0.029 | 0.0262 ± 0.0057
19 | UGGACCUACUGCUUGCAUAGUAUUUAGUAA | 0.708 ± 0.039 | 0.0421 ± 0.008
20 | UCCACCCACAGCUUGCAUAGUAUUUAGUUA | 0.787 ± 0.052 | 0.0508 ± 0.0088
21 | UCGUCCUACAGCUUGCAUAGUAAUUAGUUA | 0.874 ± 0.027 | 0.0282 ± 0.006
22 | UGGACCUACAGCUUGCAUAGUUAUUACAAA | 0.0207 ± 0.0062 | 
23 | UGGACCUACAGCUUGGCAUAGUAUUUAGUUA | 1.01 ± 0.26 | 0.0197 ± 0.0048
24 | UCGACCUAACAGCUUGCAUAGUAUUUAGUUA | 1.15 ± 0.069 | 0.0849 ± 0.017
25 | UGGACCUACAGCAUGGAUAGUAUUUAGUUA | 1.47 ± 0.1 | 0.0301 ± 0.0054
26 | UCCUCCUACUGCUAGCAUAGUAUUUAGUUA | 0.871 ± 0.033 | 0.0164 ± 0.0031

Row | Sequence | pre-steady-state target cleavage rate [1] | pre-steady-state target cleavage rate [2]
27 | UCGUGCUACAGCUUGCAUAGUAUUUAGUAA | 0.926 ± 0.053 | 0.0286 ± 0.0054
28 | UCCUCCUACAGCUUGCAUAGUAUAAUGUUA | 0.346 ± 0.027 | 0.0146 ± 0.0024
29 | UCCUCCUACAGCUUGGUUAGUAUUUAGUAA | 0.523 ± 0.043 | 0.00502 ± 0.0015
30 | UCGACCUACAGCUUGCAUACAAUUUAGUUA | 0.0219 ± 0.0076 | 0.00334 ± 0.0025
31 | UCGACCUACAGCCUUGCAUAGUAUUUAGUUA | 1.28 ± 0.046 | 0.0668 ± 0.014
32 | UCGACCUACAGCUUGGUUAGUAUUUAGAAA | 0.224 ± 0.04 | 
33 | UCCUGCUACAGCAUGGAUAGUAUUUAGUUA | 1.13 ± 0.15 | 0.015 ± 0.0025
34 | UCGACCUUACAGCUUGCAUAGUAUUUAGUUA | 1.47 ± 0.057 | 0.091 ± 0.02
35 | UGGUCCUACAGCAUGCAUAGUAUUUAGUUA | 1.19 ± 0.061 | 0.0657 ± 0.014
36 | UCCUGGAACAGCUUGCAUAGUAUUAUCUUA | 0.141 ± 0.028 | 0.00408 ± 0.0029
37 | UGGACCUACAGCGUGCAUAGUAUUUAGUUA | 1.43 ± 0.065 | 0.0647 ± 0.013
38 | UGGACCUACAGCUUGCAUAGUAUAAACAAA | 0.14 ± 0.028 | 
39 | UCCACGAUCAGCUUGCAUAGUAUUUAGUUA | 1.55 ± 0.058 | 0.0711 ± 0.013
40 | UCCACCUACAGCUACGAUAGUAUUUAGUUA | 0.121 ± 0.016 | 
41 | UGGACCUACGAGCUUGCAUAGUAUUUAGUUA | 0.657 ± 0.11 | 0.0557 ± 0.013
42 | UCGACCUACAGCUUGCAUAUUAUUUAGUUA | 1.5 ± 0.072 | 0.0515 ± 0.013
43 | UCCUGGAUGUCCUUACAUAGUAUUUAGUUA | 0.0237 ± 0.0056 | 0.0041 ± 0.0017
44 | UCCACCUACAGCUUCGCAUAGUAUUUAGUUA | 0.911 ± 0.056 | 0.0118 ± 0.0027
45 | UCCUGGAACUCCUUGCAUAGUAUUUAGUUA | 0.46 ± 0.048 | 0.00821 ± 0.0033
46 | UCCUGGUUCAGCUUGCAUUGUAUUUAGUUA | 0.61 ± 0.028 | 0.0343 ± 0.01
47 | AGGACCUACUGCAUGCAUAGUAUUUAGUUA | 1.3 ± 0.06 | 0.0566 ± 0.01
48 | UCGUCCUACAGCUUGGAUAGUAUUUAGUUA | 1.56 ± 0.048 | 0.0586 ± 0.0084
49 | UCGACCUACAGCAUGCAUAGUAUUUAGUUA | 1.48 ± 0.049 | 0.0548 ± 0.013
50 | AGGAGCUACAGCUUGCAUAGUAUUUAGUUA | 1.42 ± 0.055 | 0.0984 ± 0.016
51 | UGGACCUACAGCUUGCAUACUUUUUAGUUA | 0.0337 ± 0.0046 | 0.00745 ± 0.0014
52 | UGGACCUACAGCUACCAUAGUAUUUAGUUA | 0.493 ± 0.043 | 0.00241 ± 0.0021

Row | Sequence | pre-steady-state target cleavage rate [1] | pre-steady-state target cleavage rate [2]
53 | AGGACCUACAGCGUGCAUAGUAUUUAGUUA | 1.34 ± 0.054 | 0.0658 ± 0.011
54 | UCCUGCUACAGCUUGCAUAGUAUAAUGUAA | 0.188 ± 0.038 | 
55 | UCCUCCUACAGCAUGCAUAGUAUUUAGUUA | 1.2 ± 0.051 | 0.0219 ± 0.0048
56 | UCCUGGUACAGCUUGCAUAGUUUUUAGAUA | 0.136 ± 0.043 | 0.00988 ± 0.0027
57 | UCGACCAACAGCUUGCAUAGUAUUUAGUAA | 1.2 ± 0.065 | 0.0413 ± 0.0084
58 | UCCUCCAACAGCUUGCAUAGUAUUUAGUAA | 0.675 ± 0.03 | 0.0256 ± 0.0063
59 | UCGACCUACAGCUUGCAUAGUAUUAGUUA | 0.346 ± 0.053 | 
60 | AGCUCCUACAGCUUGCAUAGUAUUUAGUUA | 1.37 ± 0.053 | 0.0847 ± 0.013
61 | UCGACCUACAGCAUGCAUAGUAUUUAGAUA | 0.538 ± 0.041 | 0.0119 ± 0.004
62 | AGGACCUCACAGCUUGCAUAGUAUUUAGUUA | 1.28 ± 0.064 | 0.102 ± 0.017
63 | UCCUGCUACAGCUUGCUUAGUAUUUUCAAA | 0.11 ± 0.028 | 
64 | UCCUGGUACAGCUAGGAUAGUAUUUAGUUA | 0.611 ± 0.084 | 0.00486 ± 0.002
65 | UCCACCGACAGCUUGCAUAGUAUUUAGUUA | 1.04 ± 0.043 | 0.0616 ± 0.011
66 | UGGACGUAGAGCUUGCAUAGUAUUUAGUUA | 1.29 ± 0.083 | 0.043 ± 0.0093
67 | UCGACCUACAGCAAGCAUAGUAUUUAGUAA | 0.818 ± 0.066 | 0.00275 ± 0.0026
68 | UCGAGCUACACCUUGCAUAGUAUUUAGUUA | 1.01 ± 0.046 | 0.0524 ± 0.0089
69 | AGUACCUACAGCUUGCAUAGUAUUUAGUUA | 1.23 ± 0.064 | 0.0796 ± 0.013
70 | AGGACCUACAGCUAUGCAUAGUAUUUAGUUA | 0.962 ± 0.052 | 0.0545 ± 0.011
71 | UCGACCUACACUUGCAUAGUAUUUAGUUA | 1.09 ± 0.045 | 0.0331 ± 0.0076
72 | UCCUGCUACAGCUAGCAUAGAAUUUAGUUA | 0.528 ± 0.048 | 0.0108 ± 0.0032
73 | AGGACCAUCAGCUUGCAUAGUAUUUAGUUA | 1.3 ± 0.048 | 0.0926 ± 0.017
74 | UGGACCUACAGCUUAGCAUAGUAUUUAGUUA | 1.45 ± 0.08 | 0.0281 ± 0.0051
75 | UCCUGGAACAGCUUGCAUAGUAUAAACAAA | 0.18 ± 0.043 | 
76 | UCGACCUACUGCAUGCAUAGUAUUUAGUUA | 1.33 ± 0.056 | 0.0324 ± 0.0055
77 | UGGACCUACGGCUUGCAUAGUAUUUAGUUA | 1.44 ± 0.1 | 0.0662 ± 0.013
78 | UCCUCCUUCAGCUAGCAUAGUAUUUAGUUA | 0.78 ± 0.032 | 0.0147 ± 0.0034
